ROS inducer – inducers of reactive oxygen species in cancer cells. U2OS ROS induction, H2DCF-DA fluorescence. 46,000 compounds, 2% hits. ROS induction (% of piperlongumine), % at 10 µM. AID 624156; in the data active = ROS induction above about 79%, passing the limit was not always enough;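 also: 0% = DMSO vehicle median and 100% = reference compound median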
* = called active by the depositor. This excerpt belongs to a sample that is enriched for hits.

`Cc1nc2ccccc2n1Cc1cccc(Cl)c1` gave ROS inducer -13.
COc1ccc(CN(C)C[C@H]2Oc3ccc(NC(=O)Nc4ccc(OC)cc4)cc3CC(=O)N([C@@H](C)CO)C[C@@H]2C)cc1 was read as ROS inducer 11.
`CCc1ccc(NC(=S)NC(=O)c2cccs2)cc1` gave ROS inducer 5.
COc1ccccc1Nc1ncnc2c1cnn2-c1ccccc1 was read as ROS inducer 36.
`Cc1ccc(S(=O)(=O)Nc2ccc3c(c2)C(=O)N([C@H](C)CO)C[C@H](C)[C@@H](CN(C)CC2CCCCC2)OCCCC[C@@H](C)O3)cc1` gave ROS inducer 12.
`CC(=O)OCC(=O)[C@@]12OC(C)(C)O[C@@H]1CC1C3C[C@H](F)C4=CC(=O)C=C[C@]4(C)[C@@]3(F)[C@@H](O)C[C@@]12C` (stereo partly specified) gave ROS inducer 16.
Screening O=c1ccc2cc3c(-c4ccc(F)cc4)coc3cc2o1 returned ROS inducer 22.
For NC(=O)c1cc2c(n(-c3ccccc3)c1=O)CCCC2=O the results were ROS inducer 4.
COc1ccc(/C=C/C(=O)N2c3ccccc3Sc3ccccc32)c(OC)c1 was read as ROS inducer 24.
COc1ccc(NC(=O)Nc2ccc3c(c2)CC(=O)N([C@@H](C)CO)C[C@H](C)[C@H](CN(C)Cc2ccc(C(=O)O)cc2)O3)cc1 was read as ROS inducer 133*.
For c1ccc(Cn2ncc3c(Nc4ccc5ccccc5c4)ncnc32)cc1 the results were ROS inducer -5.
For CC(C)(C)c1ccc(C(=O)N2CCN(c3ccc([N+](=O)[O-])c(NCc4cccnc4)c3)CC2)cc1 the results were ROS inducer 106*.
For O=C1CC(c2ccc(Cl)cc2)n2ncnc2N1 (stereo unspecified) the results were ROS inducer 7.
Cc1cc2ccccc2c(=O)n1CC(=O)NCC(=O)NCC1COc2ccccc2O1 (stereo unspecified) was read as ROS inducer -18.
`O=C(NCc1ccccn1)c1ccc(NC(=O)c2ccco2)cc1` gave ROS inducer -6.
`COc1ccccc1CNC(=O)c1ccc2nc3c(cc2c1)CCS3` gave ROS inducer -4.
`CC1CCCCN1C(=O)N1CCOCC1` (stereo unspecified) gave ROS inducer -14.
For Cc1ccc(OCCn2c(CC(C)(C)C)nc3ccccc32)cc1 the results were ROS inducer 43.
C[C@@H]1CCCCO[C@@H](CN(C)C(=O)C2CCCCC2)[C@@H](C)CN([C@H](C)CO)C(=O)c2cc(NC(=O)CCC(F)(F)F)ccc2O1 was read as ROS inducer 17.
Screening CCNc1nc(NC(C)(C)C)nc(N(C#N)CC(=O)OC)n1 returned ROS inducer -45.
`CCOc1ccc(C(=O)CC(=O)C(=O)OC)cc1` gave ROS inducer 0.
COc1c(O[C@@H]2O[C@H](CO)[C@@H](O)[C@H](O)[C@H]2O)cc2oc(-c3ccc(O)cc3)cc(=O)c2c1O was read as ROS inducer -6.
`COc1ccc(S(=O)(=O)Nc2ccc3c(c2)C(=O)N([C@H](C)CO)C[C@@H](C)[C@H](CN(C)Cc2ccc(-c4ccccc4)cc2)O3)cc1` gave ROS inducer 14.
For C[C@@H]1CN([C@@H](C)CO)C(=O)Cc2cc(NS(=O)(=O)c3cccs3)ccc2O[C@@H]1CN(C)C the results were ROS inducer 128*.
Screening Cc1ccc(-c2csc3ncnc(NCCN4CCNC4=O)c23)cc1 returned ROS inducer 15.
COC(=O)c1ccc(NC(=O)N2CCOc3ccc(C)cc32)cc1 was read as ROS inducer -14.
C[C@@H]1CN([C@H](C)CO)C(=O)Cc2cc(NC(=O)Nc3ccccc3)ccc2O[C@@H]1CN(C)Cc1ccc(C(=O)Nc2ccccc2N)cc1 was read as ROS inducer 102*.
